# A selection: hits, their analogues and other compounds. The true share with any hit is near 21%.
# IL1B secr inh: inhibitors of inflammasome signaling (IL-1 beta secretion); activity change, % at 57.5 µM; THP-1 LPS/ATP IL-1B secretion, AlphaLISA, 16 h; active compounds read low; 360,000 tested, 4.7% active; in the data active means activity change below about -50%; inconclusive means mostly about -30% to -49%
#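 THP-1 cells pretreated 1 hr with compounds (up to 57.5 uM final), then stimulated with LPS (250 ng/mL final) plus ATP (1.25 mM final); secreted IL-1B measured by AlphaLISA after 16 hr, decreased signal indicating inhibition.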
# DT40 TDP1 no CPT: qHTS for Inhibitors of human tyrosyl-DNA phosphodiesterase 1 (TDP1): qHTS in cells in absence of CPT. DT40 Tdp1-/- hTDP1 cells, no CPT, ATP luminescence, 48 h. Potency, µM (series often up to 46.2 µM), for inactives: at the top dose activity change, negative = growth inhibition, actives largely listed as inhibitors. 420,000 tested, 15% active; further: potency means the concentration at half of the fitted maximal effect; nearly all actives have a fitted effect of over 55% in size
#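 Readout: luminescence from CellTiter-Glo after 30 min in the dark at RT. Cells: DT40 Tdp1-/- with stable hTDP1, 400/well. Exposure: compounds alone, ≥48 hr, 37 °C.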
# TDP1 cell CPT: growth inhibition of DT40 Tdp1-/-;hTDP1 cells with camptothecin (screen for TDP1 inhibitors). chicken DT40 Tdp1-/-;hTDP1 cells + 20 nM CPT, ATP luminescence, 48 h. Potency, µM (doses to about 46.2 µM), inactives show at the top dose activity change, negative = growth inhibition, hits mostly inhibitors. 420,000 tested, 12% active. AID 686979; further: potency means the concentration at half of the fitted maximal effect; nearly all actives have a fitted effect of over 55% in size
#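 Chicken DT40 Tdp1-/- cells complemented with human TDP1, 400 cells/well, exposed to compounds plus 20 nM camptothecin for at least 48 h at 37 C; viability read as ATP content by CellTiter-Glo luminescence.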
# Gal4-VP16 FLuc: counter-screen for ROR gamma inhibitors: Gal4-VP16 reporter | AID 2546 | Potency, µM (titrated, usually from 53.6 µM), inactives show top-dose activity, negative = inhibition, usual class: inhibitors | Drosophila S2 Gal4-VP16 UAS-luciferase, luminescence, 20 h | 310,000 tested, 3.5% active;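 further: Gal4-VP16 expression switched on by copper sulfate through the metallothionein promoter; potency means the concentration at half of the fitted maximal effect; nearly all actives have a fitted effect of over 50% in size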
# RORg inh: inhibitors of mouse ROR gamma transcriptional activity; P51450; Drosophila S2 Gal4-RORgamma UAS-luciferase reporter, 20 h; Potency, µM (series often up to 53.6 µM), for inactives: at the top dose activity change, negative = inhibition, most hits filed as inhibitors; 310,000 tested, 5.4% active; further: potency means the concentration at half of the fitted maximal effect; nearly all actives have a fitted effect of over 60% in size
# Target sequence (P51450 whole entry, looked up, the tested form may be a part): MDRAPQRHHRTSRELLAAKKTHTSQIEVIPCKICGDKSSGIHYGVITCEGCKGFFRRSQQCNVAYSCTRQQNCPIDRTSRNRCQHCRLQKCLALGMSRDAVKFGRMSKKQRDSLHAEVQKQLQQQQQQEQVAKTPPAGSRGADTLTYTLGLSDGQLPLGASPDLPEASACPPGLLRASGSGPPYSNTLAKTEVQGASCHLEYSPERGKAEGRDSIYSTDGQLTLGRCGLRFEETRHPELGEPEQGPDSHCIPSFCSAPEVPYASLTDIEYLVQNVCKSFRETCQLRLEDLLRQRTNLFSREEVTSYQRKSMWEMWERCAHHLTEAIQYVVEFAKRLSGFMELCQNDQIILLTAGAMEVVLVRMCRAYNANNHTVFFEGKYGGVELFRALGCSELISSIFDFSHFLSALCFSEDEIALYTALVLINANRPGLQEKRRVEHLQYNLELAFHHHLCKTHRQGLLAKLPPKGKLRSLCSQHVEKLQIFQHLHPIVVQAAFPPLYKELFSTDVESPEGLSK
#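 Read-out: Photinus luciferase luminescence; inhibitors lower reporter signal. Insect Schneider cells with Gal4-ROR gamma fusion under metallothionein promoter, UAS reporter; 700 uM final copper sulfate induction, 20 hr, ambient temperature.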
# ELG1 repair inh: inhibitors of ELG1-dependent DNA repair in HEK293T cells; HEK293T ELG1-luciferase reporter, luminescence, 16 h; DNA damage induced by 5-fluorouridine; 330,000 tested, 2.3% active; Potency, µM (highest dose often 46.1 µM), inactives show at the top dose activity change, negative = inhibition, most hits filed as inhibitors; further: potency means the concentration at half of the fitted maximal effect; nearly all actives have a fitted effect of over 55% in size
#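 In this reporter screen, reduction of luminescence relative to DMSO vehicle indicated activity. Compounds and 5-fluorouridine were added together to 2,000 cells per well, incubated for 16 hr at 37 °C, then developed with ONE-Glo.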
# An asterisk follows results filed as active; ? = inconclusive; . = no result given; [ ] = dose if it differs, or a comment. Unless noted, the call rests on the fitted dose curve; in most records, active means well fitted curve in the direction sought with a large enough effect; inconclusive means small, poorly fitted or top-dose-only effect, or another doubt; inactive means no such curve, though single readings can be large; an effect the other way counts as inactive or inconclusive. On the % scale 0 is the no-effect control and ±100 the full control effect.
SMILES,IL1B secr inh,DT40 TDP1 no CPT,TDP1 cell CPT,Gal4-VP16 FLuc,RORg inh,ELG1 repair inh
Clc1cc(Cl)cc(Cl)c1,.,.,.,3.1%,-0.8%,.
CCc1ccccc1NC(=O)c1sc2nc3n(c(=O)c2c1C)CCC3,.,?,-15.0%,.,.,.
CCOC(=O)c1cccc(NC(=O)c2cc3cc4ccc(C)cc4nc3o2)c1,.,-16.7%,-4.8%,.,.,.
Cn1cccc1/C=N/NC(=O)Cc1ccccc1,-6.7,-10.2%,-4.8%,7.4%,8.7%,14.5%
CCOC(=O)c1cc2c(=O)n3ccccc3nc2n(CC2CCCO2)c1=NC(=O)c1ccc(OCC)cc1 (stereo not drawn),.,5.8µM*,6.51µM*,.,.,.
CCc1cnc2c(c1SCC(=O)c1ccc(OC)cc1)c(=O)n(C)c(=O)n2C,.,11.6µM*,11.6µM*,.,.,.
CC(C)CN(C(=O)COC(=O)CNC(=O)c1sc2ccccc2c1Cl)C1CCS(=O)(=O)C1 (stereo not drawn),15.9,-6.9%,-3.3%,.,.,2.4%
COc1ccc(NC(=O)CC2C(=O)N(c3ccccc3)C(=O)N2CCc2cccs2)cc1 (stereo not drawn),-28.7,1.4%,-20.9%,13.8%,36.4%,-20.2%
CCCn1c(SC(C)C(=O)NCC2CCCO2)nc2sc3c(c2c1=O)CCC3 (stereo not drawn),-14.0,?,?,.,.,-18.5%
Cc1cc(C(=O)COC(=O)C2=COCCO2)c(C)n1-c1ccc2c(c1)OCO2,-2.1,?,?,7.3%,35.5%,?
Cc1nn(-c2ccccc2)c(Cl)c1C(=O)NNC(=O)c1ccncc1,12.9,-2.5%,-4.1%,.,.,14.1%
O=C(NC(=S)Nc1ccccn1)c1ccccc1,7.5,?,-21.7%,?,?,?
COc1ccc(-c2[nH]ncc2N=Nc2cc(C)cc(C)c2)cc1,-91.7*,10.3µM*,0.206µM*,?,-2.3%,?
COc1ccc(C(=O)N/C(=C\c2ccc(Cl)cc2)C(=O)NCc2ccncc2)cc1,?,-28.0%,-28.3%,.,.,.
CCOc1cc(Br)ccc1S(=O)(=O)N1CC(C)OC(C)C1 (stereo not drawn),9.4,?,25.9µM*,-4.1%,21.6%,?
CCOC(=O)c1cc2c(=O)n3ccccc3nc2n(CC2CCCO2)c1=NC(=O)c1cccc(C(F)(F)F)c1 (stereo not drawn),.,-23.9%,-25.5%,.,.,.
COCCn1nnnc1C(C(C)C)N(Cc1ccccc1)Cc1cc2cc(OC)ccc2[nH]c1=O (stereo not drawn),-55.8*,16.4µM*,?,1.2%,18.8%,?
COc1ccc(NC(=O)Cc2c(C(=O)O)[nH]c3ccccc23)cc1OC,.,-0.6%,2.4%,.,.,.
COc1ccc(C(O)(CC(C)C)C(CN2CCOCC2)c2ccccc2)cc1 (stereo not drawn),-5.1,20.6µM*,?,-0.1%,?,-11.2%
CCCCn1c(N)c(N(CCOC)C(=O)CCN2C(=O)C3CC=CCC3C2=O)c(=O)[nH]c1=O (stereo not drawn),5.4,-1.8%,8.3%,.,.,.
O=C(OCn1ncc(Cl)c(Cl)c1=O)c1ccc(F)cc1,.,.,.,6.31µM*,?,?
Clc1ccc(-c2ccc(CNCC3CCCO3)o2)cc1 (stereo not drawn),-76.9*,?,-27.5%,3.7%,14.3%,4.5%
NC(=O)CC(NC(=O)c1ccccc1)c1ccc(N2CCN(c3ccccn3)CC2)c([N+](=O)[O-])c1 (stereo not drawn),1.7,20.6µM*,20.6µM*,-4.5%,-1.7%,?
CC(C)C[C@H]1COC(c2ccc(Br)cc2)=N1,.,.,.,-0.2%,-8.9%,.
CCOC(=O)N1CCC(N(CCN(C)C)C(=S)Nc2cc(C)cc(C)c2)CC1,-0.6,-20.4%,-8.5%,-7.6%,-20.9%,-19.1%
SMILES,IL1B secr inh,DT40 TDP1 no CPT,TDP1 cell CPT,Gal4-VP16 FLuc,RORg inh,ELG1 repair inh
COc1cc2c(cc1NC(=O)/C=C/c1cc(OC)c(OC)c(OC)c1)oc1ccccc12,0.0,14.6µM*,20.6µM*,-15.1%,22.8%,5.8µM*
O=[N+]([O-])c1nn(-c2ccc3c(c2)OCCO3)n(O)c1=NC1CCN(Cc2ccccc2)CC1,5.5,?,10.3µM*,?,-20.6%,?
CCOC(=O)N1CCN(C(=O)c2ccc3c(c2)NC(=O)/C(=C\c2ccc(OC)c(OC)c2)S3)CC1,6.8,16.4µM*,?,-6.2%,13.7%,?
O=C(Sc1cccc2cccnc12)c1ccccc1Br,.,.,.,2µM*,0.794µM*,?
Cc1ccc2c(CN3CCN(Cc4ccccc4)CC3)cc(=O)oc2c1C,-74.5*,18.4µM*,?,-4.6%,1.9%,?
CCN(C(=O)COC(=O)c1ncc(Cl)c(Cl)c1Cl)c1c(N)n(Cc2ccccc2)c(=O)[nH]c1=O,-27.3,-22.2%,?,.,.,.
Cc1ccc(NC(=S)NNC(C)(C)C)cc1,.,-21.5%,4.0%,0.251µM*,?,-2.8%
O=C(Nc1ccc2c(c1)OCCO2)c1cc(-c2ccccn2)nc2ccc(Br)cc12,17.7,?,?,-2.8%,11.6%,0.6%
C=C(C)C(=O)OC1(C(F)(F)F)Oc2cc(C)ccc2NC1=O (stereo not drawn),-72.9*,16.4µM*,16.4µM*,?,14.1µM*,?
O=C(Nc1ccccc1Cl)c1cc(C2CCCN(C(=O)c3ccc4c(c3)CCO4)C2)on1 (stereo not drawn),33.2,14.6µM*,13µM*,.,.,.
COc1ccccc1NC(=O)c1nn(C)c2c1CS(=O)(=O)c1ccccc1-2,.,-17.8%,-21.7%,.,.,.
Cc1sc2ccccc2[n+]1CCCCI,.,20µM*,?,.,.,.
COCCn1c(CN2CCN(c3ccc(F)cc3)CC2)nc2c1c(=O)n(C)c(=O)n2C,.,.,.,?,-33.0%,?
Cc1c(C(=O)NCCc2ccncc2)cnn1-c1nccc(-c2ccccc2C(F)(F)F)n1,.,-57.1%,?,.,.,.
CCC(C)NCCOCCOc1ccc(F)cc1 (stereo not drawn),-19.0,-18.6%,?,2.9%,3.3%,9.0%
